Legend:
Assay in all cases: DAPPL (digital affinity profiling via proximity ligation, sequencing); 10 mM Tris-HCl pH 7.5, 50 mM NaCl, 1 mM DTT, 4% glycerol, room temperature, 30 min; GST-TFs on glutathione beads, 16-mer random dsDNA library, 0.1% formaldehyde crosslink after washing; high values mean tight binding
Details in all cases: protein: recombinant; tags: N-terminal GST; dsDNA, one strand shown
[1] = target: T1, FLI1 (Homo sapiens, UniProt Q01543 1-452)
T1 sequence: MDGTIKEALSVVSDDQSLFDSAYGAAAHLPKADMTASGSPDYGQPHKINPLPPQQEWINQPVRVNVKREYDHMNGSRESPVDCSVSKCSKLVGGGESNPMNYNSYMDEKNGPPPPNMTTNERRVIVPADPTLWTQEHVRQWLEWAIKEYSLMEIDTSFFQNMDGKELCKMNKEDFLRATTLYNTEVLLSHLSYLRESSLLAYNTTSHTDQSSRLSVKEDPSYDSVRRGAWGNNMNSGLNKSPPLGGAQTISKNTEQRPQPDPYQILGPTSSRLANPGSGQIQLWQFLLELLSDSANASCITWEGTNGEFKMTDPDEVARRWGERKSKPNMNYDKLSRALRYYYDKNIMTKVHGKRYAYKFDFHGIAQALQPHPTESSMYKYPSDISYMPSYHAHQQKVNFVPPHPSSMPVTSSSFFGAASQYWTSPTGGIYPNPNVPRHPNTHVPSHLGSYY
Summary of the method: (§1)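 Each value of binding signal is a hexamer's read frequency for a factor divided by the same hexamer's frequency in the tag-only sample. Barcoded, bead-captured GST fusions of human transcription factors made in yeast were pooled with that sample and incubated with 200 nmole of a random double-stranded 16-mer DNA library in Tris/NaCl/DTT/glycerol buffer at room temperature for 30 min. Washing, 0.1% formaldehyde crosslinking, proximity ligation, PCR and Illumina NextSeq500 sequencing followed.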

[2] = target: T2, ELK1 (Homo sapiens, UniProt P19419 1-428)
T2 sequence: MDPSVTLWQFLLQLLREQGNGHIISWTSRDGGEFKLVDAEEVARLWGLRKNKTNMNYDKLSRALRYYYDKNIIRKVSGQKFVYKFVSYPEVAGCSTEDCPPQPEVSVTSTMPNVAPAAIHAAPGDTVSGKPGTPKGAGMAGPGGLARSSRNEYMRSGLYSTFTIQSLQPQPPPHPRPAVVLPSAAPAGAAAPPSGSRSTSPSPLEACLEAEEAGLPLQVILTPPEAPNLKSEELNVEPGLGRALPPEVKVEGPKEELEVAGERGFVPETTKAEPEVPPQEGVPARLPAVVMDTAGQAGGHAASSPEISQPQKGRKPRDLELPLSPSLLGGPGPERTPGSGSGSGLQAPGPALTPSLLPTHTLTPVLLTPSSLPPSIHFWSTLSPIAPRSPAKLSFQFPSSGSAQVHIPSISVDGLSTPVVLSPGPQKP
Summary of the method: as §1

[3] = target: T3, GABPA (Homo sapiens, UniProt Q06546 1-454)
T3 sequence: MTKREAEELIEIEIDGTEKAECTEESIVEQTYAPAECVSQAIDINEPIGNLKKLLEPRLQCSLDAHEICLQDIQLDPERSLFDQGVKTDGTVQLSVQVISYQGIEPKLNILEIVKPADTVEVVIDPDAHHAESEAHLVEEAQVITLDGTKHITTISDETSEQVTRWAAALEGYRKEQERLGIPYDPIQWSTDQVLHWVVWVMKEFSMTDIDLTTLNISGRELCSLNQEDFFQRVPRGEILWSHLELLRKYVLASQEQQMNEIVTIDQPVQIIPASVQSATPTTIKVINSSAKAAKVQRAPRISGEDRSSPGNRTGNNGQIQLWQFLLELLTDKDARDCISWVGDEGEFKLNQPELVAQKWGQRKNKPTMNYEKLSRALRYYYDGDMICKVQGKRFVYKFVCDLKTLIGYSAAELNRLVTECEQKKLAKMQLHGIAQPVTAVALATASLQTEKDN
Summary of the method: as §1

[4] = target: T4, ERG (Homo sapiens, UniProt P11308 1-479)
T4 sequence: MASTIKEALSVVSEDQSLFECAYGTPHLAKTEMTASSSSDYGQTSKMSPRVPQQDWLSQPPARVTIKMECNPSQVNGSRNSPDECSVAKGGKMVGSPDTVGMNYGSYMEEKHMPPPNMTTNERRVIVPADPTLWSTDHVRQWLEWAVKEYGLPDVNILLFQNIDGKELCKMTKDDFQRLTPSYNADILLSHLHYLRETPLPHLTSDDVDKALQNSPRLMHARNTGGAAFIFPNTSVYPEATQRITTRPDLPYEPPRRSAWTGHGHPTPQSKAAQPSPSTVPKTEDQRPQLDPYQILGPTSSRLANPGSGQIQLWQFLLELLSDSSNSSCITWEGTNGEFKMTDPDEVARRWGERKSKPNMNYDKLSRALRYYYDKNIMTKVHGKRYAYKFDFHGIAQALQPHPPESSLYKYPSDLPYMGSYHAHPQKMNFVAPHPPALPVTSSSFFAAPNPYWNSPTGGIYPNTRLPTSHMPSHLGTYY
Summary of the method: as §1

[5] = target: ELF1 (Homo sapiens, UniProt P32519 1-619)
Summary of the method: as §1

[6] = target: T5, EHF (Homo sapiens, UniProt Q9NZC4 1-300)
T5 sequence: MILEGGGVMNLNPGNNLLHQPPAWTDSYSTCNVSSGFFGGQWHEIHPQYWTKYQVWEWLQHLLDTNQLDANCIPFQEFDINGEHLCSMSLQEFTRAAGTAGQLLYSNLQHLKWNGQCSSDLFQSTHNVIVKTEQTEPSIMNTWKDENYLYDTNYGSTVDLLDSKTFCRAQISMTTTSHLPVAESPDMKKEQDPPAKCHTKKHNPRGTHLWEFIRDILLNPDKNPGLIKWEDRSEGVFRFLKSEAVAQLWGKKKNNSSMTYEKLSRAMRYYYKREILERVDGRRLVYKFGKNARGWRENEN
Summary of the method: as §1

[7] = target: SPI1 (Homo sapiens, UniProt P17947 1-270)
Summary of the method: as §1

[8] = target: SPIB (Homo sapiens, UniProt Q01892 1-262)
Summary of the method: as §1

[9] = target: T6, ELK3 (Homo sapiens, UniProt P41970 1-407)
T6 sequence: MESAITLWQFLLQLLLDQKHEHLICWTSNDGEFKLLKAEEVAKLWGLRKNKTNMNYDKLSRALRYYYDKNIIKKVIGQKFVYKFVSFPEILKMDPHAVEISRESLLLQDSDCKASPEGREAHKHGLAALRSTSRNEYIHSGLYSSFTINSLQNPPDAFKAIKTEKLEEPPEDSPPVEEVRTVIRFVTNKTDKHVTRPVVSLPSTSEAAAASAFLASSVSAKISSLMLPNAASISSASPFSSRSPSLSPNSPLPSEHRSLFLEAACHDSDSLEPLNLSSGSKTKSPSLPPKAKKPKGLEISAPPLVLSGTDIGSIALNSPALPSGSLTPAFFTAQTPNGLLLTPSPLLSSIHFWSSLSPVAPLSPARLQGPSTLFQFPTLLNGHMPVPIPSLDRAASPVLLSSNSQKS
Summary of the method: as §1

[10] = target: T7, FEV (Homo sapiens, UniProt Q99581 1-238)
T7 sequence: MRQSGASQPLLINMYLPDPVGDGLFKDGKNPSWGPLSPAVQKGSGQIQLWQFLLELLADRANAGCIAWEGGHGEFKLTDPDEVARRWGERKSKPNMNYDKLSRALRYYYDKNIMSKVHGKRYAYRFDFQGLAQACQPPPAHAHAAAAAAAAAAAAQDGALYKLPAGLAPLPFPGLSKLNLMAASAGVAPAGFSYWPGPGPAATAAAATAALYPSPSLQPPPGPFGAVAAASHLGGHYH
Summary of the method: as §1

[11] = target: ETV5 (Homo sapiens, UniProt P41161 1-510)
Summary of the method: as §1

[12] = target: T8, SPIC (Homo sapiens, UniProt Q8N5J4 1-248)
T8 sequence: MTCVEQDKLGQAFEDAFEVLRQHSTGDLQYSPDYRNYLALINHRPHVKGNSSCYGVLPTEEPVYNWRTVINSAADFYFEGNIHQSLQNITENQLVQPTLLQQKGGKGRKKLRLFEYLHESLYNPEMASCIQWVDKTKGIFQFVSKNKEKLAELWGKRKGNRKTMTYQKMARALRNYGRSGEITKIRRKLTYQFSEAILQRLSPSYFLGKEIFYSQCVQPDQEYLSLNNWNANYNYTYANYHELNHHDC
Summary of the method: as §1

[13] = target: ELF4 (Homo sapiens, UniProt Q99607 1-663)
Summary of the method: as §1

[14] = target: T9, ELK4 (Homo sapiens, UniProt P28324-2 1-405)
T9 sequence: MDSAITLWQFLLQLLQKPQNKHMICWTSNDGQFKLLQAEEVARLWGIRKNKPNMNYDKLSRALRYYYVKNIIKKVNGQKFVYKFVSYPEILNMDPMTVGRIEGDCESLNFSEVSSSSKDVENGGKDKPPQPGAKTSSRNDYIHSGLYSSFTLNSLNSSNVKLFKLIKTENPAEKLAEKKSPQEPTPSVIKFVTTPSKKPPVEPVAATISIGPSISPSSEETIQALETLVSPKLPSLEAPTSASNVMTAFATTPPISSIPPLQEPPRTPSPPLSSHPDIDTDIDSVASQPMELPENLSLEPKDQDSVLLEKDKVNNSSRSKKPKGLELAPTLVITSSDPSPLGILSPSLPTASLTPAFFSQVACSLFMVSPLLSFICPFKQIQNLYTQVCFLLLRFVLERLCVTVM
Summary of the method: as §1

[15] = target: T10, ETV2 (Homo sapiens, UniProt O00321 1-342)
T10 sequence: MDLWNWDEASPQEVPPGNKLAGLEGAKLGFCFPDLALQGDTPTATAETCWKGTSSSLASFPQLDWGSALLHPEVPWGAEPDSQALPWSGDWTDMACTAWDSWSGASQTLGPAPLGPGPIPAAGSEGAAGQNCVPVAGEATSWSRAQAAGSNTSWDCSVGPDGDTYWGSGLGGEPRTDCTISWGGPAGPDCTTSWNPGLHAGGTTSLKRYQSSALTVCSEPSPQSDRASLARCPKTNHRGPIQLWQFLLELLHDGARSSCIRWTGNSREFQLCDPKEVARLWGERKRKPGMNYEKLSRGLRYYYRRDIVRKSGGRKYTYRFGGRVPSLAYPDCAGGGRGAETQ
Summary of the method: as §1

[16] = target: T11, ELF3 (Homo sapiens, UniProt P78545 1-371)
T11 sequence: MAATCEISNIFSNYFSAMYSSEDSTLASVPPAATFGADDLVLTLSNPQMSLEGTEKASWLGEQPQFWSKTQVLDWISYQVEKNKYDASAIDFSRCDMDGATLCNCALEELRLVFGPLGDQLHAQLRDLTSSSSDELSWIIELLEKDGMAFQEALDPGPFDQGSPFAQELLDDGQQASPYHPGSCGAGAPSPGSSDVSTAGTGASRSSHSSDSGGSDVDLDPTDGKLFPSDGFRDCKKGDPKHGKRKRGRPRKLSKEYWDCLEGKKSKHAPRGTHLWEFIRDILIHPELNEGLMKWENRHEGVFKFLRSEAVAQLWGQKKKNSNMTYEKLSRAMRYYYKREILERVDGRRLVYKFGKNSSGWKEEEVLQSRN
Summary of the method: as §1

[17] = target: CRX (Homo sapiens, UniProt O43186 1-299)
Summary of the method: as §1

[18] = target: ETV1 (Homo sapiens, UniProt P50549 1-477)
Summary of the method: as §1

Sequence of SPIB (Q01892 whole entry): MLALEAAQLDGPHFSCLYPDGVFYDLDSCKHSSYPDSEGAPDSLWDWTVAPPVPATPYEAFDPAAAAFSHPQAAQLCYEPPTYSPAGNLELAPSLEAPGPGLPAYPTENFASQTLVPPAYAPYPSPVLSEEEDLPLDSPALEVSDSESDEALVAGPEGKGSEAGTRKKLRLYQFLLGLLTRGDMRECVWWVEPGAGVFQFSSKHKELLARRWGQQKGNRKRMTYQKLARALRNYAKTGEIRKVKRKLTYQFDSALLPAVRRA
Sequence of ETV1 (P50549 whole entry): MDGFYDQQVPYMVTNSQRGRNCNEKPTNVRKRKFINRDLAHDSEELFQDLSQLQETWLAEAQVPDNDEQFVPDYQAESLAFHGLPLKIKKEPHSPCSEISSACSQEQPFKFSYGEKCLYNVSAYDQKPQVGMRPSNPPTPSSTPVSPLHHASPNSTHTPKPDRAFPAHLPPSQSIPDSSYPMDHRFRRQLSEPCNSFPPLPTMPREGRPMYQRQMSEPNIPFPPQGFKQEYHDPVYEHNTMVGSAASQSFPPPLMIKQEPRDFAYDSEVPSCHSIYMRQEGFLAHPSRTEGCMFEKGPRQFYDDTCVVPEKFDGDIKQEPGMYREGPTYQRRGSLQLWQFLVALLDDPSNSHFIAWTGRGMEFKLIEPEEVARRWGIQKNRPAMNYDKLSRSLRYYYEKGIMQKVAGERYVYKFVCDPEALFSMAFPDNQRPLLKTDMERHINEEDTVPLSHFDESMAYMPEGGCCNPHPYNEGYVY
Sequence of ETV5 (P41161 whole entry): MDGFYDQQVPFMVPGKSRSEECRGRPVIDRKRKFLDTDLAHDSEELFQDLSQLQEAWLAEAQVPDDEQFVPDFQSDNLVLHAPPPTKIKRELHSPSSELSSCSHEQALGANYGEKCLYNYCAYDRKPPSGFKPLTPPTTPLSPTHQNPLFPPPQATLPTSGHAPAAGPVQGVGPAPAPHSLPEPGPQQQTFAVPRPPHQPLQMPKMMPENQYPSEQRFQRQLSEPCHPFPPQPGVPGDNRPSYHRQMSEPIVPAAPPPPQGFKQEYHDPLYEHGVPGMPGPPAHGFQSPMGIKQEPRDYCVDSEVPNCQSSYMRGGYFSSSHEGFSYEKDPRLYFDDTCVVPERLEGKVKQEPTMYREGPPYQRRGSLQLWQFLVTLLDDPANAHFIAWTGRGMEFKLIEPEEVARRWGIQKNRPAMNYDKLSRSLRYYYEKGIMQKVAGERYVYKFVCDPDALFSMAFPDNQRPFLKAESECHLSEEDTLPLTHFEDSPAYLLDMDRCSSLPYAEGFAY
Sequence of ELF1 (P32519 whole entry): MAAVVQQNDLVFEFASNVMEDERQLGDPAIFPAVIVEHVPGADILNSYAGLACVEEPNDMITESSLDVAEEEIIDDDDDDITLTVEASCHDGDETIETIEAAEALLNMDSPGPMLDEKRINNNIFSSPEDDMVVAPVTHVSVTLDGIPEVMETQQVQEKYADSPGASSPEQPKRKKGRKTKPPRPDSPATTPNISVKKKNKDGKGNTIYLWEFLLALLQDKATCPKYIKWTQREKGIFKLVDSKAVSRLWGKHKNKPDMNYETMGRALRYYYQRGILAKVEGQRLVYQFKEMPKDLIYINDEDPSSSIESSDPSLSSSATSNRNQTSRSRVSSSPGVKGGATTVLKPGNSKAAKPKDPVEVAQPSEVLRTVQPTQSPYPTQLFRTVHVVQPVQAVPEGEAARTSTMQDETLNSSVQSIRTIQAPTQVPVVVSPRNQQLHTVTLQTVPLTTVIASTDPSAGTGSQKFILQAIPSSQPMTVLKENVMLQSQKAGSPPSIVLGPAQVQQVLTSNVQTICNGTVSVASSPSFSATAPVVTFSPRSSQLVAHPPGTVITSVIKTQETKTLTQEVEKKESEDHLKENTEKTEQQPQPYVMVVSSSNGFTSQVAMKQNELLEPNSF
Sequence of ELF4 (Q99607 whole entry): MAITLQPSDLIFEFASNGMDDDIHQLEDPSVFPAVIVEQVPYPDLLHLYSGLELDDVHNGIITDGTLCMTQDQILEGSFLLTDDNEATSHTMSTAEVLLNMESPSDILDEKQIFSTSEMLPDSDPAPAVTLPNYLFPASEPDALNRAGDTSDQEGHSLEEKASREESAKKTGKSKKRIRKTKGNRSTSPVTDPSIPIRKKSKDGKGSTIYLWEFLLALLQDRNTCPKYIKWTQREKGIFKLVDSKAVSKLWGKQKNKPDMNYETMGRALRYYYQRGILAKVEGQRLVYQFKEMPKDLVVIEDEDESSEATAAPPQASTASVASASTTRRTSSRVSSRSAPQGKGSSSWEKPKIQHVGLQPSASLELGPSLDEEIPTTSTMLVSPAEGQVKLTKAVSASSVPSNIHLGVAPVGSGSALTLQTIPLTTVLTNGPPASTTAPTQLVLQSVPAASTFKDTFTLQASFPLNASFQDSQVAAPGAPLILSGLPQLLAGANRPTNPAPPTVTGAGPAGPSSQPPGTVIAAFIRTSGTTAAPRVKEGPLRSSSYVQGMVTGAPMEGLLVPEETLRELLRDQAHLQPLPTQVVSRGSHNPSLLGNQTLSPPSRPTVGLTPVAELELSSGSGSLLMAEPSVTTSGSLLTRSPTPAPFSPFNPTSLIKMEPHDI
Sequence of CRX (O43186 whole entry): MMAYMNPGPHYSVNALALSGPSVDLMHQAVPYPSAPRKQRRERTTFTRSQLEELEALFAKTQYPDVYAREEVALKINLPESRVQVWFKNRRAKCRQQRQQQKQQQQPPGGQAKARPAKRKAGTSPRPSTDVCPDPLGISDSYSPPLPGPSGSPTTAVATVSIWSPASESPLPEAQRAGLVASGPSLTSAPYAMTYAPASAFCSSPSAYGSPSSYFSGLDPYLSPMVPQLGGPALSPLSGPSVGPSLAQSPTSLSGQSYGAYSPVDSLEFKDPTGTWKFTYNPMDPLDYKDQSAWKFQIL

Sequence | binding signal [1] | binding signal [2] | binding signal [3] | binding signal [4] | binding signal [5] | binding signal [6] | binding signal [7] | binding signal [8] | binding signal [9] | binding signal [10] | binding signal [11] | binding signal [12] | binding signal [13] | binding signal [14] | binding signal [15] | binding signal [16] | binding signal [17] | binding signal [18]
AAGCGG | 1.13 fold enrichment (6-mer frequency, TF over GST control) | 1.05 fold enrichment (6-mer frequency, TF over GST control) | 1.11 fold enrichment (6-mer frequency, TF over GST control) | 1.1 fold enrichment (6-mer frequency, TF over GST control) | 1.11 fold enrichment (6-mer frequency, TF over GST control) | 1.15 fold enrichment (6-mer frequency, TF over GST control) | 1.81 fold enrichment (6-mer frequency, TF over GST control) | 1.03 fold enrichment (6-mer frequency, TF over GST control) | 1.11 fold enrichment (6-mer frequency, TF over GST control) | 1.12 fold enrichment (6-mer frequency, TF over GST control) | 1.27 fold enrichment (6-mer frequency, TF over GST control) | 1.31 fold enrichment (6-mer frequency, TF over GST control) | 1.01 fold enrichment (6-mer frequency, TF over GST control) | 1.14 fold enrichment (6-mer frequency, TF over GST control) | 1.19 fold enrichment (6-mer frequency, TF over GST control) | 1.17 fold enrichment (6-mer frequency, TF over GST control) | 1.11 fold enrichment (6-mer frequency, TF over GST control) | 1.1 fold enrichment (6-mer frequency, TF over GST control)
CAACCC | 1.15 fold enrichment (6-mer frequency, TF over GST control) | 1.22 fold enrichment (6-mer frequency, TF over GST control) | 1.27 fold enrichment (6-mer frequency, TF over GST control) | 1.21 fold enrichment (6-mer frequency, TF over GST control) | 1.24 fold enrichment (6-mer frequency, TF over GST control) | 1.16 fold enrichment (6-mer frequency, TF over GST control) | 1.21 fold enrichment (6-mer frequency, TF over GST control) | 1.26 fold enrichment (6-mer frequency, TF over GST control) | 1.21 fold enrichment (6-mer frequency, TF over GST control) | 1.21 fold enrichment (6-mer frequency, TF over GST control) | 1.23 fold enrichment (6-mer frequency, TF over GST control) | 1.23 fold enrichment (6-mer frequency, TF over GST control) | 1.34 fold enrichment (6-mer frequency, TF over GST control) | 1.22 fold enrichment (6-mer frequency, TF over GST control) | 1.17 fold enrichment (6-mer frequency, TF over GST control) | 1.34 fold enrichment (6-mer frequency, TF over GST control) | – | 1.18 fold enrichment (6-mer frequency, TF over GST control)

— publication PMC7862700, “An all-to-all approach to the identification of sequence-specific readers for epigenetic DNA modifications on cytosine”
